# Measurements published in PubChem BioAssay.
# Active and inactive are the calls of the source.
# Legend:
# [1] = test system: Plasmodium falciparum Sir2 (PF13_0152, Sir2A); assay: Plasmodium falciparum Sir2A binding compounds – biochemical, small-molecule microarray, 635 nm fluorescence, primary screen (AID 1098); conditions: fluorescence 635 nm, higher = more signal;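 further: score merges spot fluorescence intensity with its signal-to-noise ratio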
# [2] = probe aDKK1 binding to arrayed compounds – biochemical, biotinylated probe, 635/667 nm fluorescence, primary screen (AID 1099); conditions: small-molecule microarray, higher = more signal;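 further: score merges 667nm spot fluorescence with signal to noise across triplicate slides; reference of the scale not given here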
# [3] = probe aCHRDL2 binding to arrayed compounds – biochemical, biotinylated probe, 635/667 nm fluorescence, primary screen (AID 1100); conditions: small-molecule microarray, higher = more signal
# [4] = change in splice reporter luminescence, either direction, cell-based, HEK293, spliceosome inhibition project, primary screen (AID 1101); conditions: HEK293 splicing luciferase reporter, 24 h, higher = more signal, called active from +8 up or from −8 down;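 further: HEK293 cells carrying a splicing-competent luciferase reporter gene; test concentration not given here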
# [5] = biological target: Fibroblast growth factor 10 (Homo sapiens) (UniProt O15520); assay: compounds binding fibroblast growth factor 10 – biochemical, small-molecule microarray, 635 nm fluorescence, primary screen (AID 1102); conditions: FGF10 binding, fluorescence 635 nm, higher = more signal
# Fibroblast growth factor 10 (Homo sapiens), sequence (O15520 whole entry, looked up): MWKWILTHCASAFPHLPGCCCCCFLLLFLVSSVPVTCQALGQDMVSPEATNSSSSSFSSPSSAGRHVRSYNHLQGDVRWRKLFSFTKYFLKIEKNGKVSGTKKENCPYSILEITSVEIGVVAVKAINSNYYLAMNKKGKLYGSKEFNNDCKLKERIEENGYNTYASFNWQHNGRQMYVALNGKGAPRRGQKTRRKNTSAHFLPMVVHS
# [6] = test system: glycogen synthase kinase-3 (GSK3A per assay name; protocol says GSK3B); assay: compounds binding glycogen synthase kinase-3 – biochemical, small-molecule microarray, 635 nm fluorescence, GSK3A, primary screen (AID 1103); conditions: fluorescence 635 nm, higher = more signal; further: the record names both GSK3A and GSK3B
# [7] = biological target: Epidermal growth factor receptor (Homo sapiens) (UniProt P00533); assay: compounds binding epidermal growth factor receptor – biochemical, small-molecule microarray, 635 nm fluorescence, primary screen (AID 1104); conditions: EGFR binding, higher = more signal;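 further: score merges 667 nm emission intensity with spot signal to noise over triplicate slides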
# Epidermal growth factor receptor (Homo sapiens), sequence (P00533 whole entry, looked up): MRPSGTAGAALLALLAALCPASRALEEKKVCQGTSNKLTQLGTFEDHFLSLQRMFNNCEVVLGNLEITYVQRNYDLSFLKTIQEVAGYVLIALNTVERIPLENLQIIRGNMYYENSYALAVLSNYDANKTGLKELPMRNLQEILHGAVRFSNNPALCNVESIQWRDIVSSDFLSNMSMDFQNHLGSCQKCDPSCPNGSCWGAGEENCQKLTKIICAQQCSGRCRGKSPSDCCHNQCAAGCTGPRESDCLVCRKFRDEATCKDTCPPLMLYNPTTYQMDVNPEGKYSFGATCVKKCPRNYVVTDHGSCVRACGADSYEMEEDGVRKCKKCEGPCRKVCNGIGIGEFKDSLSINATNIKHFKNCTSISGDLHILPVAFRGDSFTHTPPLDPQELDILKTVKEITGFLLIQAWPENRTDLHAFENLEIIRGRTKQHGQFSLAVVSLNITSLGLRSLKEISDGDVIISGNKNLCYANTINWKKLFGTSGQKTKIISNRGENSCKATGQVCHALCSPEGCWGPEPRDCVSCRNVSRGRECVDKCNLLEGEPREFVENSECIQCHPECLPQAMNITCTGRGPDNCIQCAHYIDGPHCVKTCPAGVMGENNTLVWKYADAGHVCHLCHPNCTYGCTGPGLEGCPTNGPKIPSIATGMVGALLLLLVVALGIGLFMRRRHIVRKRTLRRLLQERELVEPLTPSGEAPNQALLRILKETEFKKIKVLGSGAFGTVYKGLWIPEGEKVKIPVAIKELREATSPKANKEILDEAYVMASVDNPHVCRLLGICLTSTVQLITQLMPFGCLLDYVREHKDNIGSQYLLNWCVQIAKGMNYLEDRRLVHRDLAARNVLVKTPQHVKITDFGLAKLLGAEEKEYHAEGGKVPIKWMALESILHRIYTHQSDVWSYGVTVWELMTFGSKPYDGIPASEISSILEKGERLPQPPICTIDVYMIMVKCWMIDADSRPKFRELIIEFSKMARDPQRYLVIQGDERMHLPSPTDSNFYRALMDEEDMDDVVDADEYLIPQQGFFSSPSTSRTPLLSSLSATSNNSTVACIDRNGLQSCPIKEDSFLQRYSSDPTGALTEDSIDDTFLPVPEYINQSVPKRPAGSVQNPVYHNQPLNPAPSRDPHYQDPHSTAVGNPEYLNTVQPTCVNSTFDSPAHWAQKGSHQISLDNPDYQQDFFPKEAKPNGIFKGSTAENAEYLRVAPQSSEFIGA
# [8] = biological target: Follistatin-related protein 3 (Homo sapiens) (UniProt O95633); assay: compounds binding follistatin-related protein 3 – biochemical, small-molecule microarray, 635 nm fluorescence, primary screen (AID 1105); conditions: FSTL3 binding, higher = more signal;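 further: score merges emission near 667 nm and signal to noise per printed spot across three slides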
# Follistatin-related protein 3 (Homo sapiens), sequence (O95633 whole entry, looked up): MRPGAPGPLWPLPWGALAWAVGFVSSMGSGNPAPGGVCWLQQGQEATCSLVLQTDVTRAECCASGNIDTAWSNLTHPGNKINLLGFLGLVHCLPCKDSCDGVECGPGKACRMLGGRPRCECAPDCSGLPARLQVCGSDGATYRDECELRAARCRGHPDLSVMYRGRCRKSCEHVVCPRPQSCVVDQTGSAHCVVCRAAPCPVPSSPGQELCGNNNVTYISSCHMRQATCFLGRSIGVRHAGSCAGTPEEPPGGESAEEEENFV
# [9] = biological target: Dickkopf-related protein 1 (Homo sapiens) (UniProt O94907); assay: small molecules binding DKK1 protein – biochemical, small-molecule microarray, 635 nm fluorescence scan, primary screen (AID 1106); conditions: higher = more signal;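 further: score merges emission near 667 nm with signal to noise over three replicate slides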
# Dickkopf-related protein 1 (Homo sapiens), sequence (O94907 whole entry, looked up): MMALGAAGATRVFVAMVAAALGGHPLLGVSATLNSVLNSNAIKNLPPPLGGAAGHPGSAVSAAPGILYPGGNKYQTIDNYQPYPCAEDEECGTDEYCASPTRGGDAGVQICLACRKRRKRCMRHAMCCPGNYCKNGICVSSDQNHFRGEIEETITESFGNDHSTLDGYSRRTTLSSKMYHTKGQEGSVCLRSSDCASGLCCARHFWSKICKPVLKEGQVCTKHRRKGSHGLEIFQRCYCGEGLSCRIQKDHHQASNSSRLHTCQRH
# [10] = test system: Inhibin beta A chain (activin A); assay: small molecules binding activin A – biochemical, small-molecule microarray, 635 nm fluorescence scan, primary screen (AID 1107); conditions: INHBA, higher = more signal;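 further: mouse activin A protein probed at 4.33 µg/mL on printed slides; score merges bound-protein fluorescence near 667 nm with spot signal-to-noise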
SMILES,composite z-score [1],composite z-score [2],composite z-score [3],z-score [4],composite z-score [5],composite z-score [6],composite z-score [7],composite z-score [8],composite z-score [9],composite z-score [10]
COCCOC(=O)N1C(=O)[C@@]2(c3cc(C#CCCO)ccc31)[C@H](c1ccccc1OCCO)N1[C@H](c3ccccc3)[C@H](c3ccccc3)OC(=O)[C@H]1[C@@H]2C(=O)N1CCc2cc(OC)c(OC)cc2C1,1.12,0.161,0.395,-0.221 (inactive),1.34,1.28,0.529,1.39,0.421,0.504
CCOC(=O)C[C@H]1[C@H](OC(=O)c2ccc(-c3ccccc3)cc2)[C@@H](NC(=O)c2ccc3ccccc3c2)c2cc(OCCCO)ccc2N1C(=O)c1ccccc1,0.34,-0.393,0.211,0.173 (inactive),1.28,0.972,0.514,0.341,-0.149,-0.121
COc1ccc([Si](C)(C)[C@H]2[C@H](CCn3cc([C@H](O)c4ccccc4)nn3)O[C@@]3(C(=O)N(c4ccccc4)c4ccccc43)[C@@H]2C)cc1,0.459,-0.125,0.0759,-0.299 (inactive),0.355,-0.44,-0.166,0.34,-0.0331,-0.168
C=C(COC)/C(=C/C[C@H](OC(=O)c1ccncc1)c1cccc(OCCO)c1)c1cnc2ccccc2c1,0.691,0.199,0.293,0.0664 (inactive),1.05,1.3,0.855,1.45,0.938,1.2
C#CCN([C@H](/C=C/C1CC1)[C@@H](O)Cc1ccccc1)[C@@H](Cc1ccccc1)C(=O)OC,-0.135,-0.281,0.0495,-0.606 (inactive),-0.351,-0.604,-0.215,0.232,-0.0707,0.858
COC(=O)Cn1c(C(=O)N(C)C)cc2c1C[C@H]1CN(C(=O)c3ccccc3)[C@@](Cc3ccc(OC)cc3)(C(=O)OC)[C@@H]21,1.39,0.311,0.635,-4.19 (inactive),1.13,-0.196,0.0287,0.36,-0.165,0.421
C=C(COC)C(=O)CC[C@@H](OC(C)=O)c1ccc(OCCO)cc1,1.09,0.237,0.523,2 (inactive),0.977,0.186,-0.484,0.278,-0.0393,1.42
COC(=O)C1(CC(C)C)C=C2C(=C(C(C)C)C(=O)C2C)CN1 (stereo not given),-0.573,0.834,0.937,1.97 (inactive),-0.296,-2,-0.961,-0.771,-0.871,1.34
COC(=O)[C@@]1(Cc2ccc(F)cc2)[C@H]2c3cc(C(=O)N(C)C)n(CCn4cc([N+](=O)[O-])nc4C)c3C[C@H]2CN1C(=O)c1ccccc1,0.445,0.539,0.648,1.11 (inactive),-0.279,0.0339,-0.0789,-0.445,-0.145,0.894
COc1cccc(C[C@H]2C[C@@H](CO[Si](C(C)C)(C(C)C)C(C)C)N3C(=O)[C@@]4(C(C)=O)O[C@@]23[C@@H]2C(=O)N(C)C(=O)[C@@H]24)c1,0.95,-0.0648,-0.197,-0.989 (inactive),1.22,0.5,0.494,1.17,1.62,-0.0336
COCC1=C([C@H](O)CCc2ccccc2)[C@H](CO)n2c(=O)n(-c3ccccc3)c(=O)n2C1,-0.285,-0.412,-0.39,-1.12 (inactive),-0.187,-0.295,0.445,-0.41,0.353,0.785
CCCCNC(=O)c1ccc(C#C[Si](C)(C)C)c(OC(C)=O)c1,-0.0653,-0.31,-0.509,-0.176 (inactive),0.458,0.419,0.315,0.384,0.374,0.58
C/C=C/CN(C(=O)C#Cc1ccccc1)[C@H](CO[Si](C)(C)C(C)(C)C)c1ccccc1,-0.435,-0.65,-0.169,-3.21 (inactive),-1.27,-0.0745,-1.37,-1.44,-0.72,1.19
COc1ccc(NC(=O)O[C@H]2[C@H](OC(=O)Nc3ccc4c(c3)OCO4)[C@H](OC(=O)Nc3ccc4c(c3)OCO4)[C@@H](OC)O[C@@H]2CO)cc1,1.51,0.125,0.58,-0.213 (inactive),0.81,1.23,-0.385,0.59,0.409,0.753
CC(C)CNC(=O)[C@@H]1c2ccccc2C(=O)N(C2Cc3ccccc3C2)[C@H]1c1ccc(CO)cc1,1.41,-0.0818,0.435,-0.179 (inactive),-0.127,-0.0545,-0.267,-0.192,-0.777,0.245
COC(=O)[C@H](Cc1ccc(O)cc1)N1CC2=CCCC=C[C@@H]2[C@H]1[C@H](O)Cc1ccccc1,0.751,-0.301,-0.538,-1.07 (inactive),0.477,-0.159,0.72,0.255,0.0139,0.493
CCOC(=O)C1=CCC(c2cc3ccccc3[nH]2)N(S(=O)(=O)c2ccccc2[N+](=O)[O-])C1 (stereo not given),0.984,0.225,-0.006,-0.365 (inactive),0.696,0.565,-0.106,0.319,-0.117,0.722
COC(=O)[C@@]1(Cc2ccc(OC)cc2)[C@@H]2[C@@H](CC(=O)[C@H]2CC(=O)C(=O)N2CCCC2)CN1C(=O)c1ccccc1,1.66,2.76,1.21,-2.69 (inactive),1.44,1.07,0.725,0.868,0.823,0.846
O=C1NC(=O)C2C1C=CC(C(O)c1ccc(F)cc1)N2Nc1ccccn1 (stereo not given),1.06,-0.118,0.243,1.23 (inactive),0.138,-0.371,0.255,-0.0918,0.297,0.877
[N-]=[N+]=NCc1ccccc1[C@H]1OC(c2ccc(OCCCO)cc2)=N[C@@]1(Cc1ccccc1)C(=O)N1CCOCC1,1.25,0.721,0.884,-0.991 (inactive),1.37,1.33,0.0968,0.808,-0.0244,-0.303
COCCOC(=O)N1C(=O)[C@@]2(c3cc(C#CCC(C(=O)OC)C(=O)OC)ccc31)[C@H](c1ccc(OCCO)cc1)N1[C@H](c3ccccc3)[C@H](c3ccccc3)OC(=O)[C@H]1[C@@H]2C(=O)N1CCCCCCC1,1.27,2.5,1.21,-0.915 (inactive),0.778,1.34,1.32,1.66,1.04,1.93
